Screens from PubChem.
In the library only some 0.92% were active in any assay of this set; here they are far more common.
NS1 function inh: inhibitors of influenza NS1 protein function; Potency, µM (doses to about 46.1 µM), without a hit: at the highest dose activity, positive = more growth; actives 0.4% (n = 270,000); AID 2326; calls by dose curve; note: actives are rising curves; nearly all actives have a fitted effect of over 50% in size
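Read-out: OD600 growth recovery of NS1-expressing budding yeast. Cells grown overnight at 30C in -URA glucose medium, washed, resuspended and diluted 1:100 in 2% galactose assay medium, pH 6.0. Same strain lacking NS1 served as positive control.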
LmPK inh: blocks Leishmania mexicana pyruvate kinase activity. actives 0.37% (n = 290,000). purified LmPK, Kinase-Glo ATP luminescence, 1 h. Potency, µM (top dose mostly 57.5 µM), inactives show at the top dose activity change, negative = inhibition, actives largely listed as inhibitors. AID 1721. Q27686; note: % is set by controls: 0 for no effect and ±100 for the full control effect
Target sequence (Q27686 whole entry, looked up): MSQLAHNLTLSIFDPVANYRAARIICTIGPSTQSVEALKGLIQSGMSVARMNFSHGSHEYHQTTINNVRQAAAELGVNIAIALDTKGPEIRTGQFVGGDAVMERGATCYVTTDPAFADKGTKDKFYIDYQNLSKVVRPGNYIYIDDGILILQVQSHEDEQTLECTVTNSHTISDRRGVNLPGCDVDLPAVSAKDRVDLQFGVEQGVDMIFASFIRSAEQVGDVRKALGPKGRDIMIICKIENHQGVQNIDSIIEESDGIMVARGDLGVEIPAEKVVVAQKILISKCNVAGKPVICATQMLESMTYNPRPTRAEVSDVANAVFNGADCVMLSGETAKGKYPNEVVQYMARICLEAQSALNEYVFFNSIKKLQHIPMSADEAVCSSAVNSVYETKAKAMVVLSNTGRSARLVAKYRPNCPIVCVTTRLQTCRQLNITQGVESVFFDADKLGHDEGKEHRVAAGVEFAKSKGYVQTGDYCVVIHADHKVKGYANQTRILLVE
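0.1 nM LmPK, 0.5 mM PEP, 0.1 mM ADP; 50 mM imidazole pH 7.2, 7 mM MgCl2, 50 mM KCl; 1 h RT. Kinase-Glo luminescence readout, normalized to no-enzyme (full inhibition) and uninhibited wells.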
AMA1 RON2 block: disrupts binding of P. falciparum AMA1 to RON2; actives 0.2% (n = 360,000); AlphaScreen AMA1-biotinylated RON2 peptide binding; Potency, µM (series often up to 58.2 µM), for the others: at the top dose activity change, negative = inhibition, hits mostly inhibitors;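 note: 0% = vehicle wells and -100% = peptide control; nearly all actives have a fitted effect of over 45% in size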
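AMA1 (3D7) with his tag at 25 nM final met compounds first, then biotinylated RON2 peptide at 25 nM; detection used donor plus acceptor beads, 10 µg/mL apiece, read by AlphaScreen after 30 min at room temperature.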
RE007 growth inh: less growth of the S. pombe RE007 Vpr strain; Potency, µM (highest dose often 92.2 µM), inactives show at the highest dose activity change, negative = less growth, hits mostly inhibitors; S. pombe RE007 Vpr strain, BacTiter-Glo ATP luminescence, 24 h; actives 0.21% (n = 360,000); active = well fitted falling curve with a large enough effect; inconclusive = small, poorly fitted or top-dose-only effect; inactive = no such curve, though single readings can be large or run the other way; note: % is set by controls: 0 for no effect and ±100 for the full control effect; nearly all actives have a fitted effect of over 50% in size
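Fission yeast strain RE007, carrying one chromosomally integrated HIV-1 vpr copy, was seeded at OD 0.01 in PMG+AL medium with 23 nL pinned compound. After 24 h at 30 °C and 99% humidity, viability was read by BacTiter-Glo luminescence.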
Tb PYK inh: T. brucei pyruvate kinase inhibition. TbPYK enzyme, Kinase-Glo Plus ATP luminescence, 45 min. Q57TT1. Potency, µM (top dose mostly 76.8 µM), for inactives: at the highest dose activity, negative = inhibition, most hits filed as inhibitors. actives 0.12% (n = 410,000); note: % is set by controls: 0 for no effect and ±100 for the full control effect; nearly all actives have a fitted effect of over 50% in size
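Enzyme and substrate buffer are dispensed first and compound is pin-transferred. ADP at 130 uM final then starts the reaction, which runs 45 min at room temperature. Detection reagent is added for 10 min before luminescence is imaged.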
* marks the source's active call; other numbers are inactive results; ? = inconclusive; / = not tested or not shown; [ ] = remark or other dose. Unless noted, calls come from the whole dose curve; as a rule, active = well fitted curve in the direction sought with a large enough effect; inconclusive = small, poorly fitted or top-dose-only effect, or another doubt; inactive = no such curve, though single readings can be large; an effect the other way counts as inactive or inconclusive. Potency is the fitted concentration of half-maximal effect.

SMILES	NS1 function inh	LmPK inh	AMA1 RON2 block	RE007 growth inh	Tb PYK inh
Cc1ccc(N2C(=O)C3C4C=CC(CNC(=S)Nc5cccc(Cl)c5)(O4)C3C2=O)cc1 (stereo unspecified)	0%	2%	0%	10µM*	-4%
NCCc1ccc(S(=O)(=O)O)cc1[N+](=O)[O-]	-3%	/	/	/	/
Cc1ccccc1NC(=O)CSc1nnc(-c2ccco2)c(-c2ccco2)n1	?	5%	?	4%	20µM*
COCCn1c(C23CC4CC(CC(C4)C2)C3)n[nH]c1=S	-8%	-27%	12%	17%	7.9µM*
N/C(=N\OC(=O)c1ccc(Cl)cc1)c1ccccn1	-161%	5µM*	39%	?	?
COc1cccc(C(C)NC(=O)Nc2cc(Cl)ccc2OC)c1 (stereo unspecified)	3%	1%	9%	8%	-4%
CCNC(C)(C)[C@@H](SS)c1ccc(Br)cc1	-8%	/	/	/	/
N#CC1C(=O)c2ccccc2C1c1ccccc1 (stereo unspecified)	/	/	-27%	8.9µM*	-25%
COc1cc2c(cc1OC)C1O[C@](CCCCN3C(=O)c4ccccc4C3=O)(C2)OC2=C1C(=O)c1ccccc1C2=O	24%	-8%[11.5 µM]	/	/	/
Cc1ccccc1NC(=O)c1onc2c1CCCC2	-8%	13µM*	-14%	5µM*	-17%
OCC1OC(OC2C(CO)OC(OC3C(CO)OC(O)C(O)C3O)C(O)C2O)C(O)C(O)C1O (stereo unspecified)	/	/	/	/	0%
Nc1ccc(C(=O)C[C@H](N)C(=O)O)cc1O	-1%	/	/	/	/
Cc1cccc(CSc2cn(CC(=O)N3CCCCC3)c3ccccc23)c1	/	/	/	/	0%
NC(=O)/C=C/C(=O)Nc1ccc(Cl)cc1	/	9%	5%	11µM*	1%
Cc1ccccc1/C(N)=N/OC(=O)c1ccc(F)cc1	-62%	16µM*	13%	-10%	-12%
COc1ccccc1-c1cc(C(=O)N2CCc3ccccc3C2)no1	-84%	/	/	/	/
O=C(CSc1nc(=O)[nH]c2c1CCCC2)Nc1ccc(Cl)c(Cl)c1	/	/	/	/	5%
CC(=O)Oc1cccc(N2C(=O)C3C4C=CC(C4=C(C)C)C3C2=O)c1 (stereo unspecified)	-101%	-1%	-2%	35µM*	-23%
CCn1nc(C)c(CN2CCc3c([nH]c4ccccc34)C2c2ccc(F)c(OC)c2)c1C (stereo unspecified)	-7%	2%	40µM*	-19%	4%
COc1ccc(N2CCN(C(=O)c3cn(C4CCCC4)c(=O)c4c3c3ccccc3n4C)CC2)cc1	10%	12%	14µM*	-5%	-6%
Cc1cc(C)c2cc(C#N)c(N3CCCN(S(=O)(=O)c4ccccc4)CC3)nc2c1	/	/	-3%	-8%	-9%
S=c1[nH]nc([C@@H]2C[C@H]2c2ccccc2)n1-c1ccccc1Cl	-1%	13µM*	77%	29%	5µM*
O=C(CCCCCCCCC#CI)Oc1ccccc1	/	/	/	/	-7%
Cc1cc(/C(N)=N/OC(=O)c2cccc(Cl)c2)no1	-3%	-9%	-6%	-5%	0%
CCc1ccc(S(=O)(=O)/N=C2\C=C(Nc3cccc(C(=O)O)c3)C(=O)c3ccccc32)cc1	5%	-20%	?	-11%	-23%
SMILES	NS1 function inh	LmPK inh	AMA1 RON2 block	RE007 growth inh	Tb PYK inh
COc1ccc(-c2n[nH]c(=S)n2/N=C/c2cccn2C)cc1	7%	-4%	67%	3%	2.5µM*
CC(C)(C)C(=O)NCC12C=CC(O1)C1C(=O)N(c3ccccc3)C(=O)C12 (stereo unspecified)	-31%	11%	-2%	8.9µM*	?
Cc1c(C(=O)O)nn(-c2cccc(C(F)(F)F)c2)c(=O)c1C#N	-8%	0%	8%	6%	-2%
CC(C)(C)c1cc(-c2n[nH]c(=S)n2-c2ccc(Cl)cc2)n[nH]1	-2%	13µM*	59%	2%	?
CN(CCc1ccccc1)c1cc2c(c3c1ccn3C)C1CCC2C1 (stereo unspecified)	/	/	16µM*	-28%	-10%
Cc1nn(C)cc1-c1n[nH]c(=S)n1-c1ccc(Cl)cc1	4%	7.9µM*	45%	11%	?
